Screens as filed in PubChem.
In the library only some 17% were active in any assay of this set; here they are far more common.
DT40 TDP1 CPT: DT40-hTDP1 cell growth loss with CPT; chicken DT40 Tdp1-/-;hTDP1 cells + 20 nM CPT, ATP luminescence, 48 h; Potency, µM (highest dose often 46.2 µM), for the others: at the top dose activity change, negative = growth inhibition, usual class: inhibitors; 420,000 tested, 12% active; further: on the % scale 0 is the no-effect control and ±100 the full control effect; nearly all actives have a fitted effect of over 55% in size
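Chicken DT40 Tdp1-/- cells complemented with human TDP1, 400 cells/well, exposed to compounds plus 20 nM camptothecin for at least 48 h at 37 C; viability read as ATP content by CellTiter-Glo luminescence.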
TDP1 block: TDP1 (human) enzyme inhibition; AID 485290; Q9NUW8; 350,000 tested, 0.28% active; recombinant TDP1, AlphaScreen DNA substrate cleavage; Potency, µM (top dose mostly 130 µM), inactives show at the highest dose activity change, negative = inhibition, actives largely listed as inhibitors; further: on the % scale 0 is the no-effect control and ±100 the full control effect; nearly all actives have a fitted effect of over 40% in size
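Recombinant E. coli-expressed Tdp1 (1 nM) preincubated with compound 15 min at RT, then 5'-biotin/3'-phosphotyrosine-FITC DNA substrate (15 nM) added for 5 min. AlphaScreen beads (10 ug/ml) added, 10 min RT; tyrosine-FITC cleavage read as signal loss.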
ClpP mod: qHTS Assay for Activators of ClpP. ATP-dependent Clp protease proteolytic subunit (Bacillus subtilis (strain 168)), P80244. purified B. subtilis ClpP, FRET peptide cleavage, 20 min. Potency, µM (top dose mostly 57.5 µM), without a hit: at the highest dose activity change, negative = active. 340,000 tested, 1.9% active; active means well fitted falling curve with a large enough effect; inconclusive means small, poorly fitted or top-dose-only effect; inactive means no such curve, though single readings can be large or run the other way; further: the source files actives as falling curves though it sought activators and does not explain the sign; nearly all actives have a fitted effect of over 65% in size
Target sequence (P80244 whole entry, looked up): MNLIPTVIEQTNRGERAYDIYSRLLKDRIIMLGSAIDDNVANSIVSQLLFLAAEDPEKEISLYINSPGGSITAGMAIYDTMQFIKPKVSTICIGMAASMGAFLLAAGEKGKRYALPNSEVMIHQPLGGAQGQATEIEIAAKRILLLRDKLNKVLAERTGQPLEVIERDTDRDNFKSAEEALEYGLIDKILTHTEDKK
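Purified B. subtilis ClpP, 10 microg/mL final in Tris/HCl pH8 with KCl, BSA, glycerol and Tween-20, cleaved an Abz/nitrotyrosine-quenched decapeptide. Fluorescence (ex 320, em 430) was read at 0 and 20 min at room temperature. Delta was normalized to 5.8 microM ADEP and DMSO/no-enzyme controls.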
TDP1 cell noCPT: qHTS for Inhibitors of human tyrosyl-DNA phosphodiesterase 1 (TDP1): qHTS in cells in absence of CPT. DT40 Tdp1-/- hTDP1 cells, no CPT, ATP luminescence, 48 h. Potency, µM (top dose mostly 46.2 µM), for inactives: top-dose activity change, negative = growth inhibition, actives largely listed as inhibitors. 420,000 tested, 15% active. AID 686978, 2013; further: on the % scale 0 is the no-effect control and ±100 the full control effect; nearly all actives have a fitted effect of over 55% in size
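Chicken DT40 Tdp1-/- cells stably complemented with human TDP1 were seeded at 400 cells/well with DMSO in place of 20 nM camptothecin. After compound pinning, cells grew at least 48 hr at 37 °C; viability read by CellTiter-Glo luminescence.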
* = called active by the depositor; ? = inconclusive; . = no result given; [ ] = remark or other dose. Unless noted, the call rests on the fitted dose curve; in most records, active means well fitted curve in the direction sought with a large enough effect; inconclusive means small, poorly fitted or top-dose-only effect, or another doubt; inactive means no such curve, though single readings can be large; an effect the other way counts as inactive or inconclusive. Potency means the concentration at half of the fitted maximal effect.

SMILES	DT40 TDP1 CPT	TDP1 block	ClpP mod	TDP1 cell noCPT
COCCN(Cc1nnc(-c2cccs2)o1)C(=O)CN1C(=O)NC2(CCCCC2)C1=O	0.3%	-0.3%	.	?
O=C(Nc1ccccc1-c1ccccc1)c1ccccc1Br	-17.7%	.	1.6%	-2.2%
COC(=O)c1ccccc1NC(=O)c1ccc2c(c1)OCCCO2	-20.8%	.	-1.3%	-3.6%
CCOC(=O)c1sc(C)c2c(=O)n(CC(=O)c3ccc(Br)cc3)nnc12	-29.5%	7.9%	1.4%	?
CC(O)(COc1ccccc1)c1ccc2c(c1)CN(Cc1ccccn1)CCO2 (stereo not given)	-1.3%[9.04 µM]	.	.	-20.1%
CCOc1ccc(NC(=O)CC2C(=O)N(c3ccc(Cl)cc3)C(=O)N2Cc2cccs2)cc1 (stereo not given)	?	2.8%	-1.0%	13µM*
Cc1cccc(NC(=O)CSCC(=O)N(C)Cc2c(F)cccc2Cl)c1	?	-0.3%	1.2%	13µM*
O=C(NCC(=O)N1CCN(c2ncccn2)CC1)c1ccccc1F	15.1%	-1.7%	-11.6%	3.3%
Cc1cnc(C(=O)NNC(=O)c2ccc(Br)cc2)cn1	3.66µM*	1.6%[0.505 µM]	.	5.8µM*
O=c1[nH]c(CSc2ncnc3sc(-c4ccccc4)cc23)nc2ccccc12	16.4µM*	5.7%	.	13µM*
O=C(N/N=C/c1ccc(OC(=O)c2ccccc2)cc1)c1cccc(O)c1	?	6.1%	.	16.4µM*
CC(C)Oc1ccc(C(=O)Nc2c3c(nn2-c2ccccc2)CS(=O)(=O)C3)cc1	?	-5.8%	-1.5%	-29.8%
CO[C@@H]1COC(=O)CC=C[C@@H](C)[C@@H]2C=C[C@H](O)[C@@H](COC(=O)[C@H](C)NC(=O)CC=C[C@H]1C)O2	.	-1.6%[21 µM]	.	.
CCCCCCCC#Cc1ccccc1/C=N/S(=O)c1ccc(C)cc1 (stereo not given)	11.6µM*	17.5%[21 µM]	-7.7%	18.4µM*
CCOC(=O)CSC1=NC(=O)/C(=C/c2ccc(Br)cc2)S1	2.59µM*	8.1%	.	4.11µM*
c1ccc(Cn2ncc3c(Nc4ccccc4)ncnc32)cc1	?	8.7%	-6.6%	-27.4%
CCO/C(=C/c1sc2ccc(OC)cc2[n+]1CCCS(=O)(=O)[O-])CC	3.6%	-2.8%	-12.6%	3.5%
COc1ccccc1CNC(=O)CSc1nc(-c2ccc(OC)c(OC)c2)cc(C(F)(F)F)n1	?	-4.2%	28.2µM*	?
O=C(COc1cccc(NC(=O)c2cccc([N+](=O)[O-])c2)c1)c1ccc(F)cc1	?	5.2%	-1.1%	13µM*
CCCCOc1ccc(C(=O)N(CC)CC(=O)NCc2cccs2)cc1	?	-0.2%	-2.6%	?
O=C(c1nc2ncccn2n1)N1CCOc2ccc(C(O)C(c3ccccc3)c3ccccc3)cc2C1 (stereo not given)	?	.	.	-45.9%
CCOC(=O)C[n+]1c(C)sc2ccc(OC)cc21	8.2µM*	2.0%	1.7%	8.2µM*
O=C(CSC1=Nc2ccccc2C2=NC(Cc3ccccc3)C(=O)N12)Nc1ccccc1C(F)(F)F (stereo not given)	?	6.2%	3.6%	25.9µM*
CCCCC(=O)Nc1ccc(N2CCN(C(=O)c3ccco3)CC2)cc1	?	3.7%	-2.7%	-3.6%
COc1ccc(NC(=O)C2(C)CCN2C)cc1OC (stereo not given)	-8.8%	.	-0.6%	-5.1%
SMILES	DT40 TDP1 CPT	TDP1 block	ClpP mod	TDP1 cell noCPT
COc1ccccc1-c1noc2c1C(=O)N(Cc1cn(-c3ccccc3OC)nn1)CC2	?	.	-1.3%	18.4µM*
CCN(CC)CC(=O)Nc1ccc([N+](=O)[O-])cc1	3.1%	0.0%	.	-12.0%
S=C(NC1CCCCC1)NC1CC2CCC(C1)N2Cc1ccccc1 (stereo not given)	?	3.6%	.	18.4µM*
Cc1ccc(C2NC(=O)c3n[nH]c(-c4cccs4)c32)cc1 (stereo not given)	?	4.7%	-5.8%	18.4µM*
CCCn1c(N)c(C(=O)CN(C)CC(=O)Nc2cc(C)ccc2C)c(=O)[nH]c1=O	13µM*	-2.5%	-5.0%	13µM*
Cc1cc(C(C)(C)C)oc1C(=O)OCC(=O)NC1CCCCC1	?	-2.5%	-2.5%	?
COc1ccc(/C=C2\SC(=S)N(CC(=O)NCCO)C2=O)cc1	-24.1%	8.9%	.	-5.9%
Cc1nnc(NCc2n[nH]c(=O)c3ccccc23)c2ccccc12	5.8µM*	1.1%	1.4%	10.3µM*
CCCCNC(=O)Cc1c(O)c2ccccc2[nH]c1=O	1.8%	-5.1%	20µM*	-2.3%
COc1ccccc1C(CNC(=O)c1ccc(-c2ccccc2Cl)o1)N1CCCC1 (stereo not given)	23.1µM*	.	.	18.4µM*
Cc1ccc(NC(=O)c2ncoc2-c2ccco2)cc1Cl	?	1.2%	38.8%	?
COc1ccc(/C=C2/SC(=S)N(CCCC(=O)N3CCN(C)CC3)C2=O)cc1	?	9.8%	0.9%	20.6µM*
Cc1ccc(NC(=O)COC(=O)[C@H](C)NC(N)=O)c(C)c1	-1.1%	5.3%	-2.3%	5.0%
CCc1cccc2c(SC(C)C(=O)NCC3CCCO3)nc(-c3ccccc3)nc12 (stereo not given)	?	0.0%	0.8%	?
CSCCC(NS(=O)(=O)c1ccc(C)cc1)C(=O)N1CCCCCCC1 (stereo not given)	?	2.3%	1.7%	16.4µM*
Cc1cc(NC(=O)c2ccco2)c(=O)n(Cc2cccc(C(F)(F)F)c2)c1	-25.9%	10.5%	.	-18.8%
Cc1ccc(NC(=O)Nc2c(Cl)cccc2Cl)cn1	?	-2.5%	0.1%	10.3µM*
CCCC1CCc2c(sc(NC(=O)OCC)c2C#N)C1 (stereo not given)	14.6µM*	5.7%	0.1%	23.1µM*
COC(C(=O)N1CCC(CCC(=O)Nc2ccccc2)CC1)c1ccccc1 (stereo not given)	20.6µM*	1.9%	0.8%	9.2µM*
CCOC(=O)N1CCC(NC(=O)c2ccc3c(c2)N=C(CC)c2cc(C)ccc2S3)CC1	10.3µM*	2.8%	-2.1%	18.4µM*
c1ccc2c(c1)CCCC2C1=NCCN1 (stereo not given)	-25.9%	2.9%	0.8%	-11.1%
CC(C)NC(=O)C1(C)CCN1Cc1ccc(Cl)cc1 (stereo not given)	?	.	-0.4%	?
CCc1ccc(-c2cc(C(=O)O)c3ccccc3n2)s1	-13.2%	.	4.8%	?
Cc1cc(C(=O)NCc2nnc3n2CCN(Cc2ccc4c(c2)Cc2ccccc2-4)CC3)c(C)o1	?	.	.	16.4µM*
Cc1noc(C)c1CSc1nc2ccccc2c(=O)n1-c1ccccc1	6.51µM*	4.0%	-1.2%	5.8µM*
Cc1cccc(/C=N/NC(=O)c2ccncc2)n1	9.0%	.	-0.1%	-18.1%
